HT1080 IDH1KD tx: toxicity to HT-1080 IDH1 knockdown cells (counter line) | HT-1080 IDH1 knockdown viability, ATP luminescence, 48 h | Potency, µM (top dose mostly 46.1 µM), hits mostly cytotoxic | 360,000 tested, 2% active | AID 686971
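Luminescent ATP read-out (CellTiter-Glo, 10 min at room temperature) after 48 h compound exposure at 37 °C gave viability of IDH1-knockdown HT-1080 cells. Activity was normalised to DMSO and cell-free wells, then fitted as concentration-response curves.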
KB-V1 cytotox: kills drug-selected multidrug resistant KB-V1 cells. Potency, µM (top dose mostly 46.1 µM), actives largely listed as cytotoxic. AID 1347076. KB-V1 MDR cells viability, CellTiter-Glo, 72 h. 400,000 tested, 3.4% active; note: nearly all actives have a fitted effect of over 60% in size
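Compound-treated KB-V1 multidrug-resistant cells, 72 h, 37 degrees C; viability by CellTiter-Glo. Fitted qHTS curves give the values.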
HT1080NT lethal: kills 2HG-producing HT-1080-NT fibrosarcoma cells. HT-1080-NT fibrosarcoma viability, CellTiter-Glo ATP luminescence, 48 h. Potency, µM (top dose mostly 46.1 µM), most hits filed as cytotoxic. 360,000 tested, 1.6% active;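 note: NT is the 2HG producing partner of a matched IDH1 knockdown line; nearly all actives have a fitted effect of over 55% in size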
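A 48-hour cytotoxicity screen used HT-1080-NT cells plated 2 hours before compound delivery. ATP-based CellTiter-Glo luminescence measured viability, normalized to DMSO and no-cell controls.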
KB-3-1 tox: kills parental KB-3-1 adenocarcinoma cells | KB-3-1 viability, CellTiter-Glo ATP luminescence, 72 h | Potency, µM (titrated, usually from 46.1 µM), hits mostly cytotoxic | 400,000 tested, 1.4% active | AID 1347075; note: nearly all actives have a fitted effect of over 60% in size
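KB-3-1 cells, DMEM (no phenol red) + 10% FBS; compound by pin transfer, 72 h, 37 °C. Readout: CellTiter-Glo luminescence after 10 min. Data normalized, curve-fitted.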
MCF10A rerep: inducers of DNA re-replication in MCF 10A breast cells; 350,000 tested, 2.9% active; MCF 10A DNA re-replication, Hoechst nuclear intensity, 48 h; Potency, µM (top dose mostly 46.1 µM), most hits filed as activators; AID 624296; note: nearly all actives have a fitted effect of over 50% in size
SW480 rereplic: inducers of DNA re-replication in SW480 colon cancer cells; 340,000 tested, 1.8% active; SW480 DNA re-replication, Hoechst DNA content imaging, 48 h; Potency, µM (highest dose often 46.1 µM), actives largely listed as activators; note: nearly all actives have a fitted effect of over 55% in size
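Image-based DNA-content assay: after two days of treatment, nuclei were labelled with the DNA dye Hoechst and imaged, and hits were compounds raising the count of nuclei showing high fluorescence intensity.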
Hits are given with their value; i = inactive; ? = inconclusive; nt = no result given; ! = not active in a repeat; [ ] = another dose, or the depositor's remark. The list is not random: actives were taken first. Their share in the collection is about 8%. Calls come from the whole dose curve; as a rule, active = well fitted curve in the direction sought with a large enough effect; inconclusive = small, poorly fitted or top-dose-only effect, or another doubt; inactive = no such curve, though single readings can be large; an effect the other way counts as inactive or inconclusive.

SMILES	HT1080 IDH1KD tx	KB-V1 cytotox	HT1080NT lethal	KB-3-1 tox	MCF10A rerep	SW480 rereplic
C=CCC[C@H](Cc1ccc(F)cc1)C(=O)OC[C@H](Cc1c[nH]c2ccccc12)NC(=O)[C@@H](CC=C)CC(=O)N[C@@H](CO)Cc1ccccc1	?	i	?	?	?	i
O=c1c(Cc2c(F)cccc2Cl)c(O)ccn1Cc1ccc(F)cc1	i	i	i	i	i	i
CSc1ccccc1C(=O)N1CCN(c2cccc(Cl)c2)CC1	23µM	16µM	?	i	?	23µM
Cc1cc(C)cc(C(=O)Nc2ccc(-c3nc4ncccc4o3)cc2)c1	nt	i	nt	i	nt	nt
CCOC(=O)C1CCCN(S(=O)(=O)c2ccc3c4c(cccc24)C(=O)N3CC)C1 (centres undefined)	i	i	i[9.24 µM]	i	i	7.3µM
CCC(C)N(CC(=O)Nc1cccc(C)c1C)C(=O)CCl (centres undefined)	1.03µM	?	1.64µM	?	?	?
CCOC(=O)c1[nH]c(C)c(/C(O)=C2\C(=O)C(=O)N(CCN3CCOCC3)C2c2cccs2)c1C (centres undefined)	?	?	?	20µM	?	?
O=C(NC1CCCCC1)c1cc2ccccc2cc1O	i	i	i	?	i	18µM
O=C(Cc1ccc2c(c1)OCCO2)N1CCN(S(=O)(=O)c2ccccc2C(F)(F)F)CC1	i	21µM	i	i	i	i
COc1ccc(/C=N/NC(=O)Cn2cnc3ccccc3c2=O)cc1	i	3.3µM	i	i	?	i
CCN(CC)S(=O)(=O)c1ccc(C(=O)NCCSc2c(-c3ccc(F)cc3)[nH]c3ccccc23)cc1	nt	i	nt	?	nt	nt
CCOC(=O)c1c(Oc2ccc(C(=O)OC)cc2)nnc(-c2ccccc2)c1-c1ccccc1	nt	i	nt	i	nt	nt
CC(=NO)c1ccc2c(c1)Cc1cc([N+](=O)[O-])ccc1-2	i	7.3µM	i	15µM	i	i
COc1ccc(C2=Nc3ccccc3N(C(=O)c3ccc(C)cc3)C2C(=O)NCc2ccccc2)cc1 (centres undefined)	i	?	i	i	nt	nt
Cc1c2cnn(CC(=O)N3CCN(c4ccc(F)cc4)CC3)c(=O)c2c(C)n1Cc1ccccc1F	nt	i	nt	i	nt	nt
CCc1cc(C(=O)N/N=C/c2ccc(OC)cc2)c2ccccc2n1	?	?	?	?	16µM	?
Cc1ccc(S(=O)(=O)CC(CN2CCCCC2)N2CCCCC2)cc1 (centres undefined)	18µM	i	18µM	?	?	i
COc1ccc(C(O)Cn2ccsc2=NC(C)=O)cc1 (centres undefined)	12µM	?	?	?	?	?
Cc1ccc2c(c1)c1c(c(=O)n(Cc3ccccc3)c(=O)n1CC(=O)NCc1ccccc1Cl)n2C	nt	i	nt	i	nt	nt
Cc1ccc(S(=O)(=O)Nc2ccnc3ccccc23)cc1	i	i	i	i	i	i
CCOC(=O)N1CCC(N2CCN(S(=O)(=O)c3ccc4ccccc4c3)CC2)CC1	i	2.6µM	i	i	i	i
CCCN(C(=O)c1cc2c(=O)n(CC)c3ccccc3c2s1)c1ccccc1F	nt	i	nt	i	nt	nt
O=C1CC(Nc2ccc(N3CCOCC3)cc2)C(=O)N1c1ccccc1 (centres undefined)	i	i	i	i	8.2µM	?
CCOc1ccccc1CNCCCSc1nnnn1C	nt	i	nt	i	nt	nt
Cc1ccc2c(=O)cc(C(=O)Nc3ccc(S(=O)(=O)N(C)Cc4ccccc4)cc3)oc2c1	nt	i	nt	i	nt	nt
SMILES	HT1080 IDH1KD tx	KB-V1 cytotox	HT1080NT lethal	KB-3-1 tox	MCF10A rerep	SW480 rereplic
Cc1c(Cl)cccc1N1CCn2c1nc1c2c(=O)n(CC(=O)O)c(=O)n1C	nt	i	nt	i	nt	nt
O=C1C(=Cc2ccc(Cl)cc2)CCc2ccccc21	?	i	?	i	nt	nt
Cc1cccc(OC(=O)CSc2nnc(CNC(=O)c3ccccc3)o2)c1C	nt	i	nt	i	nt	nt
O=C(Nc1ccc(-c2nc3ccccc3[nH]2)cc1)C1CCCO1 (centres undefined)	11.2µM	?	10µM	?	i	i
O=C(NCc1ccc(F)cc1)C1CCN(C(=O)c2ccc(-n3ccc4ccccc43)s2)CC1	nt	i	nt	i	nt	nt
Cc1ccnc(SCCn2c(N3CCCCC3)nc3c2c(=O)n(C)c(=O)n3C)n1	i	18.4µM	i	i	i	i
CCOC(=O)c1ccccc1NC(=O)COC(=O)c1ccc(C)c(S(=O)(=O)N2CCOCC2)c1	i	i	i	i	i	i
Clc1ccc(-c2c[n+](Cc3ccc(Br)cc3)c3n2CCCCC3)cc1	?	i	?	?	i	i
CCCCCCCCCCCC(=O)OCC(O)CO (centres undefined)	nt	nt	nt	nt	i	i
c1ccc(-c2onc(-c3ccco3)c2-c2ccc3[nH]ccc3c2)cc1	i	23µM!	i	?	?	i
Cc1cc(C)c(/C=N/NC(N)=O)c(C)c1/C=N/NC(N)=O	i	?	i	3.7µM	?	i
COc1ccccc1CNC(=O)CSc1ccc(-c2sc(-c3ccccc3)nc2C)nn1	nt	i	nt	i	nt	nt
COc1cc(Nc2ccc(C)cc2)c([N+](=O)[O-])nc1[N+](=O)[O-]	3.2µM	5.8µM	3.2µM	?	i	i
COc1ccc(CNC(=O)c2cc(-c3ccncc3)nc3c(C)cc(C)cc23)cc1OC	i	23µM	i	i	?	i
COc1ccc2c(c1)C(C)=CC(C)(C)N2S(=O)(=O)c1ccc(C)cc1	0.92µM	2.6µM	0.92µM	2.1µM	?	13µM
Cc1ccc(-c2nc(N3CCOCC3)sc2C(=O)N2CCOCC2)cc1	i	i	i	i	i	i

Screens as filed in PubChem BioAssay.
